This passage reports AC50 and outcome results from PubChem BioAssay (EPA / NIEHS).

SMILES strings stand for the structures. Records with an inconclusive call do not appear. Activity calls are given as the source filed them. How the source made its calls, unless noted: active means hit-call score of the fitted dose curve at least 0.9, where 1 is the maximum; inactive means score below 0.9.

The nature of test [1]: ATG_PBREM_CIS: Attagene CIS-FACTORIAL HepG2 Assay for human Phenobarbital-responsive Enhancer Module (PBREM) (AID 2282955). The settings on record: HepG2 PBREM cis-reporter, Attagene multiplexed transcription; actives raise or lower the signal. In outline:
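Readout: reporter mRNA, fluorescent RT-PCR fragments separated by capillary electrophoresis. System: HepG2 transiently transfected with cis-regulated reporter units. Exposure: 24 h. Analysis: bidirectional, DMSO baseline.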

The target in test [2] is Paired box protein Pax-6 (Homo sapiens) (UniProt P26367). In words: ATG_Pax6_CIS: Attagene CIS-FACTORIAL HepG2 Assay for human Paired Box 6 (PAX6) (AID 2282956). As to conditions: HepG2 CIS-FACTORIAL PAX6 reporter transcription, RNA readout; actives raise or lower the signal. The gist of the method:
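Multiplexed cis-reporter HepG2 system; 24 h treatment; reporter mRNA read by RT-PCR/CE fluorescence; bidirectional fit vs DMSO.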

Test [3] is described as follows: ATG_PXRE_CIS: Attagene CIS-FACTORIAL HepG2 Assay for human Pregnane X Receptor Element (PXRE) (AID 2282957). The settings on record: HepG2 Attagene CIS-FACTORIAL PXRE reporter, mRNA; actives raise or lower the signal. In outline:
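Transfect HepG2 with MRTUs (cis promoter elements); dose chemical, incubate 24 h; isolate RNA, RT with oligo(dT), PCR, 6-FAM label, HpaI cut, CE. Gain/loss fit vs DMSO.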

Test [4] in a line: ATG_PPRE_CIS: Attagene CIS-FACTORIAL HepG2 Assay for human Peroxisome Proliferator-activated Response Element (PPRE) (AID 2282958). The settings on record: HepG2 PPRE cis-element reporter, Attagene transcription factor profiling; actives raise or lower the signal. In outline: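 After human HepG2 hepatoma cells were transiently transfected with cis-promoter reporter constructs, they were exposed to test chemicals for 24 hours. Reporter RNA was then reverse-transcribed, PCR-amplified, FAM-labeled, HpaI-digested and quantified by capillary electrophoresis.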

Test [5] can be described thus: ATG_Sox_CIS: Attagene CIS-FACTORIAL HepG2 Assay for human SRY-box transcription factor (SOX) (AID 2282960). The settings on record: HepG2 Attagene cis-factorial SOX reporter, mRNA; actives raise or lower the signal. In outline:
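Using transiently transfected HepG2 cells, reporter transcription driven by cis elements was assessed 24 h after dosing. Signal was fluorescence of capillary-separated RT-PCR products, with DMSO defining baseline activity.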

For test [6], the target named is Transcription factor Sp1 (Homo sapiens) (UniProt P08047). Nature of the test: ATG_Sp1_CIS: Attagene CIS-FACTORIAL HepG2 Assay for human Specificity Protein 1 (Sp1) (AID 2282961). As to conditions: HepG2 Sp1 cis-reporter transcription, actives raise or lower the signal. In outline:
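After transient transfection of HepG2 cells with cis-promoter reporter units and 24 h chemical treatment, reporter transcripts were quantified by RT-PCR and capillary electrophoresis fluorescence. Gain- and loss-of-signal fitted against DMSO.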

Test [7] in a line: ATG_SREBP_CIS: Attagene CIS-FACTORIAL HepG2 Assay for human Sterol Regulatory Element Binding (SREBP) (AID 2282962). The settings on record: HepG2 Attagene cis-factorial SREBP reporter, mRNA; actives raise or lower the signal. In outline:
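mRNA induction of transfected cis-promoter reporters in HepG2 cells, 24 h post-dose. Detection: RT-PCR with 6-FAM-labelled products, HpaI digest, capillary electrophoresis. DMSO served as negative control and baseline.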

Test [8] has as its target Signal transducer and activator of transcription 3 (Homo sapiens) (UniProt P40763). Nature of the test: ATG_STAT3_CIS: Attagene CIS-FACTORIAL HepG2 Assay for human Signal Transducer and Activator of Transcription 3 (STAT3) (AID 2282963). As to conditions: HepG2, Attagene cis-factorial STAT3 reporter transcription; actives raise or lower the signal. The gist of the method:
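Endogenous STAT3-responsive cis-element activity was read in transiently transfected HepG2 cells after 24 h treatment. Reporter transcripts were quantified via RT-PCR and capillary electrophoresis, with DMSO as negative control and bidirectional curve fitting.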

Test [9] in a line: ATG_TA_CIS: Attagene CIS-FACTORIAL HepG2 Assay for human TA Basal Promoter (AID 2282964). The settings on record: HepG2 Attagene CIS-factorial TA basal promoter reporter; actives raise or lower the signal. The gist of the method:
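Steps: transfect HepG2 with MRTUs; dose 24 h; isolate RNA, DNase-treat, reverse-transcribe; PCR and FAM-label reporter cDNA; digest with HpaI 2h at 37 C; run capillary electrophoresis. Activity fitted both directions against DMSO.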

Test [10] can be described thus: ATG_TCF_b_cat_CIS: Attagene CIS-FACTORIAL HepG2 Assay for human T-Cell-Factor with beta-catenin (TCF/b-cat) (AID 2282965). As to conditions: HepG2 TCF/beta-catenin cis-reporter transcription, actives raise or lower the signal. In outline: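 Endogenous TCF/LEF activity read as reporter transcript level via RT-PCR and capillary electrophoresis fluorescence in transfected HepG2, 24 h exposure; gain or loss of signal fitted against DMSO controls.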

A short description of test [11]: ATG_TAL_CIS: Attagene CIS-FACTORIAL HepG2 Assay for human TAL Basal Promoter (AID 2282966).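 Further: background control endpoint measuring basal TAL promoter reporter mRNA not a specific factor.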 As to conditions: HepG2 Attagene cis-factorial TAL promoter reporter; actives raise or lower the signal. The gist of the method:
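Fluorescence of labelled reporter cDNA fragments, resolved by capillary electrophoresis, gave the readout. Human HepG2 liver cells carried transiently transfected cis-element reporter units and were treated for 24 hours; activity was fitted bidirectionally against DMSO.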

The nature of test [12]: ATG_TGFb_CIS: Attagene CIS-FACTORIAL HepG2 Assay for human Transforming Growth Factor (TGF) (AID 2282967). As to conditions: HepG2 Attagene CIS TGFb reporter, mRNA transcription; actives raise or lower the signal. In outline:
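Cells were dosed for 24 hours, after which total RNA was reverse-transcribed and reporter sequences amplified, labeled and sized by capillary electrophoresis. Activity was fitted in both directions against DMSO.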

The target in test [13] is X-box-binding protein 1 (Homo sapiens) (UniProt P17861). In words: ATG_Xbp1_CIS: Attagene CIS-FACTORIAL HepG2 Assay for human X-box Binding Protein 1 (XBP1) (AID 2282972). The settings on record: HepG2 XBP1 cis-element reporter, Attagene multiplex; actives raise or lower the signal. In outline: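 Fluorescence-labelled cDNA fragments from reporter transcripts, separated by capillary electrophoresis, give the signal. Source: HepG2 cells transfected with promoter-driven reporter units, harvested 24 h post-dose. DMSO served as reference for bidirectional curve fitting.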
Chain of X-box-binding protein 1 (Homo sapiens) (P17861 whole entry, looked up, the tested form may be a part): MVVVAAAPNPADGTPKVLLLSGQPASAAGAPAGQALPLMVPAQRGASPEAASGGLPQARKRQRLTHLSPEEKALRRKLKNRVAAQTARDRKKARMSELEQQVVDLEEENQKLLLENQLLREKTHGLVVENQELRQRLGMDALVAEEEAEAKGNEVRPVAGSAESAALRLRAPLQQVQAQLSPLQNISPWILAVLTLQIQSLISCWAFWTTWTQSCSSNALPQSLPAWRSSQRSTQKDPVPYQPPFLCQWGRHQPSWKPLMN

Test [14] is described as follows: ATG_M_19_TRANS: Attagene TRANS-FACTORIAL HepG2 Assay for M19 Transcription Factor (Internal Marker) (AID 2282974; active means hit-call score of the fitted dose curve at least 0.9, where 1 is the maximum). The settings on record: HepG2 Attagene TRANS-FACTORIAL M19 internal marker reporter. The gist of the method:
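Gain-of-signal in reporter mRNA, relative to DMSO, was scored from capillary electrophoresis fluorescence. HepG2 cells carried transiently transfected multiple reporter transcription units and were incubated with test chemicals for 24 h.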

Test [15] in a line: ATG_VDRE_CIS: Attagene CIS-FACTORIAL HepG2 Assay for human Vitamin D Receptor Element (VDRE) (AID 2282968). As to conditions: HepG2 VDRE cis-reporter transcription, actives raise or lower the signal. In outline: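 Reporter mRNA induction, quantified by capillary electrophoresis of fluorescently labelled RT-PCR products, was read 24 h after dosing HepG2 cells carrying transiently transfected cis-regulated reporter units; gain or loss relative to DMSO.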

In test [16] the target is Nuclear receptor subfamily 1 group I member 3 (Homo sapiens) (UniProt Q14994). In words: ATG_CAR_TRANS: Attagene TRANS-FACTORIAL HepG2 Assay for human Constitutive Androstane Receptor (CAR) (AID 2282969; active means hit-call score of the fitted dose curve at least 0.9, where 1 is the maximum;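 further: activators raise reporter mRNA above DMSO so AC50 marks induction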). As to conditions: HepG2 Attagene TRANS-FACTORIAL CAR reporter. In outline:
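Readout is reporter mRNA induction, quantified by fluorescent primer extension and capillary electrophoresis after RT-PCR. Cells were HepG2 transiently carrying chimeric NR-Gal4 constructs with GAL4-UAS reporters, treated for 24 h; activity scored upward from DMSO.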

Test [17] concerns the target Estrogen receptor (Homo sapiens) (UniProt P03372). Nature of the test: ATG_ERa_TRANS: Attagene TRANS-FACTORIAL HepG2 Assay for human Estrogen Receptor alpha (ERa) (AID 2282970; active means hit-call score of the fitted dose curve at least 0.9, where 1 is the maximum). The settings on record: HepG2 Attagene TRANS ERa GAL4 reporter, mRNA. In outline:
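Human liver HepG2, transient transfection of multiple GAL4-UAS reporter units; TRANS format (exogenous NR-Gal4 chimera). 24 h dosing. Readout: reporter mRNA, RT-PCR, 6-FAM primer extension, HpaI digest, capillary electrophoresis. Positive direction vs DMSO.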

The nature of test [18]: ATG_RORE_CIS: Attagene CIS-FACTORIAL HepG2 Assay for human RAR-related Orphan Receptor Element (RORE) (AID 2282959). As to conditions: HepG2 Attagene cis-factorial RORE reporter, mRNA; actives raise or lower the signal. In outline: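 Measured here: transcript induction of a cis-regulated reporter in HepG2 cells transiently transfected via FuGene 6. After 24 h, RNA was processed by RT-PCR and fluorescent capillary electrophoresis; DMSO defined baseline activity.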

The target of test [19] is Steroid hormone receptor ERR1 (Homo sapiens) (UniProt P11474). In words: ATG_ERRa_TRANS: Attagene TRANS-FACTORIAL HepG2 Assay for human Estrogen-Related Receptor alpha (ERRa) (AID 2282971; active means hit-call score of the fitted dose curve at least 0.9, where 1 is the maximum). The settings on record: HepG2 Attagene TRANS reporter, ERRa transactivation. The gist of the method: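 Reporter transcript induction was quantified by RT-PCR and capillary electrophoresis of FAM-labelled, HpaI-cut products after 24 h treatment of HepG2 cells carrying transiently transfected GAL4-UAS reporter units and an exogenous ERRa-Gal4 fusion; activity scored as increase over DMSO.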
Chain of Steroid hormone receptor ERR1 (Homo sapiens) (P11474 whole entry, looked up, the tested form may be a part): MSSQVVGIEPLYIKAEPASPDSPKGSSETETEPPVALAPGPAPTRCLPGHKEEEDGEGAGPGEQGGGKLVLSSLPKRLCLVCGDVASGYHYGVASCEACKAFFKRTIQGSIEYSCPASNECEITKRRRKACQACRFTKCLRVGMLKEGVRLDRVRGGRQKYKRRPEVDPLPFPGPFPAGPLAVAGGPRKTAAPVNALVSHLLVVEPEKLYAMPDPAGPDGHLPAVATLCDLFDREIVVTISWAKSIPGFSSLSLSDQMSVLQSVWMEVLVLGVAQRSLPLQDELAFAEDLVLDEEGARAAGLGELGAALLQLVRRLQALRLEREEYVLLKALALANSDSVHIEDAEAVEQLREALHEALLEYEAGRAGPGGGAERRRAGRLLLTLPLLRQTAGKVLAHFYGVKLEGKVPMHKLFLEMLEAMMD

The nature of test [20]: ATG_GAL4_TRANS: Attagene TRANS-FACTORIAL HepG2 Assay for GAL4 (Internal Marker) (AID 2282976; active means hit-call score of the fitted dose curve at least 0.9, where 1 is the maximum). The settings on record: HepG2 Attagene TRANS GAL4 internal marker reporter. In outline: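 First, HepG2 cells were transfected with reporter units under GAL4-UAS control. Next, they were treated with chemical for 24 h. Finally, RNA was reverse-transcribed, PCR-amplified, FAM-labelled and resolved by capillary electrophoresis, with induction scored against DMSO.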

Chain of Estrogen receptor (Homo sapiens) (P03372 whole entry, looked up, the tested form may be a part): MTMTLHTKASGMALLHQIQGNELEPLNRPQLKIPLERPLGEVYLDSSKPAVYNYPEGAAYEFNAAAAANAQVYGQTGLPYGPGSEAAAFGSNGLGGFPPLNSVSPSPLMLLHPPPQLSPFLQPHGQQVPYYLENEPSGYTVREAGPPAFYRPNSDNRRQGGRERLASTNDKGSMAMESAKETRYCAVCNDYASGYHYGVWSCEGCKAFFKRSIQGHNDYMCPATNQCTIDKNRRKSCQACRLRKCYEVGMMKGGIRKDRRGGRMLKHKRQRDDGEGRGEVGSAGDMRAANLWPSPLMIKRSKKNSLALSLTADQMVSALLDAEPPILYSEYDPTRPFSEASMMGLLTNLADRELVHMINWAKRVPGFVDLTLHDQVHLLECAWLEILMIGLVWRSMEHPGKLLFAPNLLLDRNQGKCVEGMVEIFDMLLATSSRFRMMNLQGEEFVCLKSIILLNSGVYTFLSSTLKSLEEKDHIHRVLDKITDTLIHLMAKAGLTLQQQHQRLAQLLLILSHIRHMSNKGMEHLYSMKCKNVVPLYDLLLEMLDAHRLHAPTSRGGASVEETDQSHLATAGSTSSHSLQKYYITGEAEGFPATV
Chain of Paired box protein Pax-6 (Homo sapiens) (P26367 whole entry, looked up): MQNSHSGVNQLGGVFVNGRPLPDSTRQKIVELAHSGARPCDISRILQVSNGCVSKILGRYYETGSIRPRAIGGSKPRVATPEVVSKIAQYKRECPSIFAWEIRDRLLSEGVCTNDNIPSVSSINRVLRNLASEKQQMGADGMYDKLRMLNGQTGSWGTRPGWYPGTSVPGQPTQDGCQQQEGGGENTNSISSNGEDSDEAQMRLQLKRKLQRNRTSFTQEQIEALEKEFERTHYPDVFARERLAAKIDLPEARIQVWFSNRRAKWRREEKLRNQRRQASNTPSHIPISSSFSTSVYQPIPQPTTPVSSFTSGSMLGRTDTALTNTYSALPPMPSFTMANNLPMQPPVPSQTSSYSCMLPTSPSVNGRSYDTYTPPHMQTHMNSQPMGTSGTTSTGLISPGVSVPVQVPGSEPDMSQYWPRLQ
Chain of Signal transducer and activator of transcription 3 (Homo sapiens) (P40763 whole entry, looked up): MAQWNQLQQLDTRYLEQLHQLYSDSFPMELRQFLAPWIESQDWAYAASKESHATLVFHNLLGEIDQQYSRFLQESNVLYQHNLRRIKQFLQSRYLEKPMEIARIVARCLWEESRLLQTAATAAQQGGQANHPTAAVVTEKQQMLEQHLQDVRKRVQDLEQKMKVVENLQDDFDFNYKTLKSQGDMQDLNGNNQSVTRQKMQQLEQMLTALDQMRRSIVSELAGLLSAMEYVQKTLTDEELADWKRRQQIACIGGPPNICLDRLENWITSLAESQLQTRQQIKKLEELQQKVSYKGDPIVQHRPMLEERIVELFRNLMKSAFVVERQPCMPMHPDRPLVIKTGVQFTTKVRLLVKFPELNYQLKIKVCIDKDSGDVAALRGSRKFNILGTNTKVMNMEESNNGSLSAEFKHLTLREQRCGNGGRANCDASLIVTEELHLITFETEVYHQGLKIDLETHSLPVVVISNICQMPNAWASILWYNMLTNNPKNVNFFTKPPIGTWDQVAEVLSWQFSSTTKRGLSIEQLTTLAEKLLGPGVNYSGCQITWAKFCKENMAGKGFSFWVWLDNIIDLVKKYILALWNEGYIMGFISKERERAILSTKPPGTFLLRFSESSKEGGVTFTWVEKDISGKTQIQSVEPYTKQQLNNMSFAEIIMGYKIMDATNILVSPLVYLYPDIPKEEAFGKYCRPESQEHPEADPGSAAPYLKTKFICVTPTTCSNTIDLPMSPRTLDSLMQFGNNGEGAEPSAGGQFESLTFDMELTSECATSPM
Chain of Transcription factor Sp1 (Homo sapiens) (P08047 whole entry, looked up): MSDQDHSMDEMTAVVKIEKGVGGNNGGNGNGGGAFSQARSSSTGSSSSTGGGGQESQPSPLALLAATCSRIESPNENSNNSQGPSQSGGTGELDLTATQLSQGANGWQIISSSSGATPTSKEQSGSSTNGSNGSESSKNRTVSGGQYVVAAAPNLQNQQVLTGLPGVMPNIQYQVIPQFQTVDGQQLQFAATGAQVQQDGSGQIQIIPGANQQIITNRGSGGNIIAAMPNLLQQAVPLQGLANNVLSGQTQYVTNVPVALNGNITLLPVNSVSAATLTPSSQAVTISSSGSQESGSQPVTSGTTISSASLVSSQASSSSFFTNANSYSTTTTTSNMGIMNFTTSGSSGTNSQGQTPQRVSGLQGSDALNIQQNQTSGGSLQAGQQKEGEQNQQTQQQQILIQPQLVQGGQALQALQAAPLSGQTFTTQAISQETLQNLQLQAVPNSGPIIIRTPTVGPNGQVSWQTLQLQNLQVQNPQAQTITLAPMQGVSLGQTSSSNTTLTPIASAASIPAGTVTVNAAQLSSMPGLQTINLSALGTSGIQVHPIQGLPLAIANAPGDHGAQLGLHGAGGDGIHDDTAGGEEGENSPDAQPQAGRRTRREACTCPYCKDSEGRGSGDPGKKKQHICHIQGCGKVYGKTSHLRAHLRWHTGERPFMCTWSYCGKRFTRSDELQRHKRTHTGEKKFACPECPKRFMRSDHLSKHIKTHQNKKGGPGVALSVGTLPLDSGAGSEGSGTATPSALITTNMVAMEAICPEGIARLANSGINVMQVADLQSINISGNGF
Chain of Nuclear receptor subfamily 1 group I member 3 (Homo sapiens) (Q14994 whole entry, looked up, the tested form may be a part): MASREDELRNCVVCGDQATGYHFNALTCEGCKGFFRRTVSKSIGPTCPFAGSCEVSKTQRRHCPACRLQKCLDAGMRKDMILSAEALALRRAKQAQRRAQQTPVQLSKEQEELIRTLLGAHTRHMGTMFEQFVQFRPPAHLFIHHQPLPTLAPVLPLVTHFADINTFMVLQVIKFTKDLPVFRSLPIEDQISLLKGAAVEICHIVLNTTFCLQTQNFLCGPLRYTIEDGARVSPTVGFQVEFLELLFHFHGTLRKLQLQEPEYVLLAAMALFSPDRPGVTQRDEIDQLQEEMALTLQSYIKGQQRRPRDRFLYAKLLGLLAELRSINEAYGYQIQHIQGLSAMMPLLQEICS

A word on the AC50: it is the midpoint of the concentration-response curve, whichever way the signal moves. Take `COCCOCCC[Si](C)(O[Si](C)(C)C)O[Si](C)(C)C`: the concentration at half-maximal activity (AC50) in test [1] is 8.38 µM (active); in test [3], 0.752 µM (active); in test [5], 8.52 µM (active); in test [6], 9.13 µM (active); in test [7] it was 6.62 µM (active); in test [10], 33.4 µM (active). Also, in test [13], the concentration at half-maximal activity (AC50) was 2.99 µM (active). Besides, the compound was classed as inactive in [2], in test [4], in [8], in test [9], in test [11] and in [12]. Also, the compound was called inactive in test [14].

For the compound `O=C(c1ccccc1)c1ccc(Cl)cc1`, the AC50 in [1] is 47.2 µM (active); in test [3], 27.5 µM (active); in test [12] it was 100 µM (active); in test [15], 47.6 µM (active); in test [17], 12.1 µM (active). The result in test [2], in test [4], in test [5], in [6], in [7] and in [8] was inactive. For the same compound, the compound was called inactive in [9], in test [10], in test [11], in test [16] and in [13].

`Cc1ccc2c(c1)OCC(=O)CO2`: the result in test [1], in test [2], in test [4], in test [18], in test [5] and in test [6] was inactive. Moreover, the call in test [7], in test [8], in test [10], in test [11], in test [12] and in [15] was inactive. Also, the compound was classed as inactive in test [17], in [19], in test [13] and in test [14]. Further, the half-maximal activity concentration (AC50) in test [3] is 77 µM (active).

For `CCCCOC(=O)[C@H](C)O`, the result in test [1], in test [2], in test [3], in [4], in test [18] and in test [5] was inactive. The outcome in test [6], in test [7], in test [8], in test [10], in test [11] and in [12] was inactive. Besides, the compound was classed as inactive in test [15], in test [17], in test [13], in test [14] and in test [20].

Consider `C#CC(O)CCC` (stereo not drawn), for which the result in test [1], in test [2], in test [3], in test [4], in test [5] and in [6] was inactive. Also, the compound was called inactive in test [7], in test [8], in [9], in [10], in test [11] and in test [12]. Moreover, the call in [15], in test [19], in test [13], in test [14] and in [20] was inactive.

Take `CCC(C)CO` (stereo not drawn): the result in test [1], in test [2], in [3], in test [4], in test [18] and in test [5] was inactive. Also, the result in [6], in test [7], in test [8], in test [10], in test [11] and in [12] was inactive. Further, the outcome in [15], in [19], in test [13] and in test [14] was inactive.

For the compound `N#CCCOCCC#N`, the outcome in test [1], in test [2], in test [3], in test [4], in test [5] and in test [6] was inactive. Besides, the result in [7], in [8], in test [9], in test [10], in test [11] and in [12] was inactive. The outcome in [15], in test [16], in test [19], in test [13] and in test [20] was inactive.

For `CO[Si](CCCOCC1CO1)(OC)OC` (stereo not drawn), the result in test [1], in test [2], in test [3], in test [4], in [18] and in test [5] was inactive. The result in test [6], in [7], in test [8], in test [10], in test [11] and in [12] was inactive. Further, the compound was called inactive in test [15] and in [13].
